Compound activity deposited in PubChem by National Center for Advancing Translational Sciences (NCATS).
BRCT inh green: qHTS Assay for Inhibitors of BRCT-Phosphoprotein Interaction (Green Fluorophore) | Breast cancer type 1 susceptibility protein (Homo sapiens), P38398 | BRCA1 BRCT-phosphopeptide binding, green fluorescence polarization | Potency, µM (series often up to 76.9 µM), for the others: at the highest dose activity change, negative = inhibition, usual class: inhibitors | actives 0.05% (n = 75,000) | AID 875, 2007;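 note: potency is the fitted concentration of half-maximal effect; plate controls were peptide without protein for full effect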
Target sequence (P38398 whole entry, looked up): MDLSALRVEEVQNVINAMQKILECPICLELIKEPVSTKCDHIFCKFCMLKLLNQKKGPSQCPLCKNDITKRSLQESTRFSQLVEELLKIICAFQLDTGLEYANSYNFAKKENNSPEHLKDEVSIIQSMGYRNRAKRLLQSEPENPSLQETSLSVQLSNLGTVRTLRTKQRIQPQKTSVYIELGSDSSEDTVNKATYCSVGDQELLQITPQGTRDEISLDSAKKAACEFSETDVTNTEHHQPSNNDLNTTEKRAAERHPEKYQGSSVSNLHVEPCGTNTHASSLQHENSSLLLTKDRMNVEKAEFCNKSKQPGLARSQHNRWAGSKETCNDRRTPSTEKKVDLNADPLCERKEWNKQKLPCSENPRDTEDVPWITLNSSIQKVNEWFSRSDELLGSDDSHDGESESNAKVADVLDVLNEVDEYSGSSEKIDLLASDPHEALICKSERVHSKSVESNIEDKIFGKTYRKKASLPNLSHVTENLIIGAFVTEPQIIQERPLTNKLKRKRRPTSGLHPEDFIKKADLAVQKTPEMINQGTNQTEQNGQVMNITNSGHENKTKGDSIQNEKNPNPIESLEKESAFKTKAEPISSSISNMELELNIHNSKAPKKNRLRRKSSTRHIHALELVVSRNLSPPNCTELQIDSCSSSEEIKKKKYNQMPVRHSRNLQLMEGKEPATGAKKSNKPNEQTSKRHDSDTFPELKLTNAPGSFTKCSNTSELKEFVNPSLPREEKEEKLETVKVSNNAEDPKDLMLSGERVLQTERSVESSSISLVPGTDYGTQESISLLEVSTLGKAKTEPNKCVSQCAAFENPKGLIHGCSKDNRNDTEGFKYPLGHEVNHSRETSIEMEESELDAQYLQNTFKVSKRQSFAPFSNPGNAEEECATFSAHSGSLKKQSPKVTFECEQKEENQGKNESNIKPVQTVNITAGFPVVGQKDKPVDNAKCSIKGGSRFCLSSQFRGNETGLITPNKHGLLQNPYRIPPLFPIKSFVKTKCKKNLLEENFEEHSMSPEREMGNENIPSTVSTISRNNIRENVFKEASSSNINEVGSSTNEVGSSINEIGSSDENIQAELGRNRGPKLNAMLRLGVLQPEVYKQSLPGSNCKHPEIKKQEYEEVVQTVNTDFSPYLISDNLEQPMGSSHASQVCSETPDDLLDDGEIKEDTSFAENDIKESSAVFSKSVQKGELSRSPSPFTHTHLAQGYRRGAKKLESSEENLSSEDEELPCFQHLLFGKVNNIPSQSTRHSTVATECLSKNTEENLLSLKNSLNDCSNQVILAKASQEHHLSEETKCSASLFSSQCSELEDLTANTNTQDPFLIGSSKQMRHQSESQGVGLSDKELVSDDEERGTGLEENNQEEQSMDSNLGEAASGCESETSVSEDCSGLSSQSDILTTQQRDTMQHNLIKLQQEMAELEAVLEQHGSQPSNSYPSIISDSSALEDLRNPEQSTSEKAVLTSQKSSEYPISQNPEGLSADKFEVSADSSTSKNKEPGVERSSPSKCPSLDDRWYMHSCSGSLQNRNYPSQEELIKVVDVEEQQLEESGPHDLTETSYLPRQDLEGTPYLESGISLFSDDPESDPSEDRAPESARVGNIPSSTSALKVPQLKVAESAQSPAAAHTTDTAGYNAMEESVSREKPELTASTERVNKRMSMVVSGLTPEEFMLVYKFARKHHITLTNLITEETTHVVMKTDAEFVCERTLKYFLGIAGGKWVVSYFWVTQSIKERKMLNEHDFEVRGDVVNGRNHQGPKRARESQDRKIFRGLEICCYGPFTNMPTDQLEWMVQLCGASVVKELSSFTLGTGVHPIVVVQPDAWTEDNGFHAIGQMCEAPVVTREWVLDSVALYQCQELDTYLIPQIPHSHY
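Compounds were incubated for 12 min at room temperature with a complex of 100 nM fluorescein-tagged pBACH1 decapeptide and 250 nM His-tagged BRCT protein. Buffer was phosphate pH 7.3 with EDTA, DTT and Tween 20. Disruption of binding lowers the polarization signal.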
ALOX15 inhib: qHTS Assay for Inhibitors of 15-hLO (15-human lipoxygenase). Polyunsaturated fatty acid lipoxygenase ALOX15 (Homo sapiens), P16050. purified 15hLO-1, xylenol orange hydroperoxide absorbance. Potency, µM (titrated, usually from 57.1 µM), for the others: at the top dose activity change, negative = inhibition, hits mostly inhibitors. actives 1.4% (n = 74,000); note: potency is the fitted concentration of half-maximal effect; % is set by controls: 0 for no effect and ±100 for the full control effect; nearly all actives have a fitted effect of over 55% in size
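Inhibition is scored from a chromogenic endpoint. After 15 min enzyme-compound contact, arachidonic acid (50 uM final) reacts 6 min with 40 nM 15hLO-1 at room temperature, then Fe-XO reagent is added for 30 min and absorbance ratio recorded.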
Tau filament bind: qHTS Assay for Tau Filament Binding | recombinant tau filaments, thioflavin S fluorescence, 15 h; filaments grown with octadecylsulfate alongside compound | actives 2% (n = 71,000) | Microtubule-associated protein tau (Homo sapiens), P10636 | Potency, µM (top dose mostly 57.1 µM), inactives show at the highest dose activity change, negative = inhibition;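 note: potency is the fitted concentration of half-maximal effect; % is set by controls: 0 for no effect and ±100 for the full control effect; actives lower thioflavin S fluorescence by blocking filaments or displacing dye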
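His-tagged recombinant human tau (exons 2, 3, 10; 1 uM final) fibrillized with 30 uM sodium octadecylsulfate, 15 h at 37 C, in pH 7.4 HEPES buffer with 10 uM thioflavine S and 5 mM DTT. Reduced ThS fluorescence (450/510 nm) marks activity.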
BRCT inh red: qHTS Assay for Inhibitors of BRCT-Phosphoprotein Interaction (Red Fluorophore). BRCT-phosphopeptide binding, red fluorescence polarization. Potency, µM (doses to about 76.9 µM), inactives show at the top dose activity change, negative = inhibition, most hits filed as inhibitors. actives 0.03% (n = 75,000). AID 892, 2007; note: % is set by controls: 0 for no effect and ±100 for the full control effect
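Fluorescence polarization: 100 nM His-tagged BRCA1 BRCT with 100 nM TAMRA-labelled phospho-BACH1 decapeptide, phosphate buffer pH 7.3 with 150 mM NaCl, DTT, 0.01% Tween 20; 12 min RT. Binding inhibition seen as FP decrease.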
TsaE inh: qHTS Assay for Inhibitors of YjeE; AID 605, 2007; Potency, µM; purified YjeE enzyme, qHTS inhibition assay; tRNA threonylcarbamoyladenosine biosynthesis protein TsaE (Escherichia coli (strain …; actives 0.05% (n = 71,000)
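Purified YjeE (10 uM) with BODIPY Texas Red-labeled ADP probe (2 uM); compounds pin-transferred, 15 min at room temperature. Binding inhibition read as decreased fluorescence polarization; ADP titration as control.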
DNA Pol III inh: qHTS Assay for Inhibitors of DNA Polymerase III Holoenzyme System. reconstituted DNA polymerase III holoenzyme replication, biochemical. Potency, µM (highest dose often 57.1 µM), without a hit: at the top dose activity change, negative = inhibition. actives 0.25% (n = 71,000). AID 603, 2007; note: potency is the fitted concentration of half-maximal effect; % is set by controls: 0 for no effect and ±100 for the full control effect
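Reconstituted *E. coli* holoenzyme (0.35 nM Pol III, 1 nM beta, 154 nM SSB, 2 nM primase) was preincubated with compound for 15 min at RT. Synthesis on 1.4 nM ssM13Gori ran 35 min, then was stopped with PicoGreen/EDTA and read as dsDNA fluorescence.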
* = called active by the depositor; i = inactive; u = inconclusive; x = not tested or not shown; ! = a repeat was not active; [ ] = remark or other dose. Rows were chosen to be rich in hits. Some 3.1% of all compounds tested hit in one or more screens of this group. Calls come from the whole dose curve; as a rule, active = well fitted curve in the direction sought with a large enough effect; inconclusive = small, poorly fitted or top-dose-only effect, or another doubt; inactive = no such curve, though single readings can be large; an effect the other way counts as inactive or inconclusive.

SMILES | BRCT inh green | ALOX15 inhib | Tau filament bind | BRCT inh red | TsaE inh | DNA Pol III inh
CC1=C(\C=C/C(C)=C/C=C\C(C)=C\C(=O)Nc2ccc(O)cc2)C(C)(C)CCC1 | x | x | -28% | x | i | -4%
COc1ccc2c(c1)-c1nc(NC(=O)c3cccs3)sc1CC2 | -3% | 13µM* | x | -5% | x | x
C[N+]1(C)CCC[C@H]1C(=O)[O-] | -1%[34.4 µM] | 0%[25.6 µM] | 17%[25.6 µM] | 0%[34.4 µM] | i | -1%[25.6 µM]
O=C1CS/C(=N\C(=O)N2c3ccccc3Sc3ccccc32)N1 | 5% | u | 3.2µM* | 0% | i | 4%[11.4 µM]
NCCSc1nc(-c2ccccc2)c(-c2ccccc2)o1 | 0%[15.4 µM] | -2%[11.4 µM] | 2%[11.4 µM] | 0%[15.4 µM] | i | -5%[11.4 µM]
Cc1noc(C)c1-c1nc(N(C)C)c2ccccc2n1 | 0% | 16µM* | -5% | 2% | i | -6%
O=C(O)CNCC1COc2ccccc2O1 (stereo not drawn) | -11% | -7% | -6% | 0% | i | 3%
COc1cc(S(=O)(=O)NC2CCCCC2)ccc1Cl | 1% | u | 16µM* | 1% | i | -1%
CCc1ccc(NC(=O)c2cc(-c3ccco3)on2)cc1 | 1% | -11% | 16µM* | -1% | i | -3%
O=C(c1ccco1)N1CCC[C@@]2(CCN(c3cccc(-c4ccccc4)c3)C2)C1 | 4% | u | -21% | 1% | i | 4%
Cc1cc(C)n2nc3ccccc3c2n1 | -2% | -6% | 10% | 1% | i | -5%
Cc1ccccc1-n1c(SC/C(O)=C(\C#N)c2nc3ccccc3[nH]2)nnc1-c1ccncc1 | 11% | u | 12% | 1% | i | -4%
O=C1C2=C(Nc3ccccc3SC2c2ccco2)c2ccccc21 (stereo not drawn) | -2% | u | 4µM* | -1% | i | 0%
O=C1[C@H]2O[C@@H]2[C@@H](O)[C@H]2[C@H]1CCn1c(=O)n(Cc3cc4c(cc3Cl)OCO4)c(=O)n12 | -3%[15.4 µM] | 4%[11.4 µM] | x | 1%[15.4 µM] | x | x
COc1ccc(-c2cc(=O)c3c(O)c(OC)c(OC)c(OC)c3o2)cc1OC | -6% | -6% | x | -2% | x | x
COC(=O)[C@@]1(C)C=C[C@@H](Cc2ccccc2)N1C(=O)c1ccccc1 | -2% | -7% | 12% | 1% | i | 0%
COCC(=O)N1CCC2(CCCN(Cc3ccccc3OC)C2)CC1 | -2% | 8% | -5% | 0% | i | 2%
O=C1Nc2ccccc2C1=Nc1cccc2ncccc12 | -2%[15.4 µM] | -2%[11.4 µM] | 3%[11.4 µM] | 0%[15.4 µM] | i | -11%[11.4 µM]
CN(C)c1ncc2nc(-c3cc(F)cc(F)c3)c(=O)n(Cc3cccs3)c2n1 | 4% | 7.9µM* | -4% | 2% | i | -2%
COc1cccc(CC(NC(C)=O)C(=O)NC2CCN(c3nc(C)cc(C)c3C#N)CC2)c1 (stereo not drawn) | 2% | 2% | 12% | -1% | i | -2%
Nc1ncn([C@@H]2O[C@@H](CO)[C@@H](O)[C@H]2O)c(=O)n1 | x | x | -9% | x | i | -1%
O=C1C=CC(=O)c2c1ccc1c2ccc2ccccc21 | -2%[34.4 µM] | -6%[25.6 µM] | 4µM* | 2%[34.4 µM] | i | -11%[25.6 µM]
CCCCCCNC(=O)C(C#N)c1nc2ccccc2nc1N1CCOCC1 (stereo not drawn) | 6% | -1% | 4µM* | -1% | i | -1%
CCC(C)C(=O)OC1C2CC3=C4CC(=O)OC(c5ccoc5)[C@]4(C)CCC3[C@@](C)(C2=O)C(CC(=O)OC)C1(C)C (stereo partly drawn) | -3%[3.08 µM] | -2% | x | -1% | x | x
COc1ccc(CC(NC(C)=O)C(=O)NC2CCN(c3nc(C)cc(C)c3C#N)CC2)c(OC)c1 (stereo not drawn) | 3% | 25µM* | 14% | -2% | i | u
SMILES | BRCT inh green | ALOX15 inhib | Tau filament bind | BRCT inh red | TsaE inh | DNA Pol III inh
CCCCCn1c(-c2ccco2)nc2nc3ccccc3nc21 | 7% | u | 13µM* | 0% | i | -8%
Cc1c(C(=O)NC2CCCCC2)sc2nc3ccc(N)cc3n12 | -2% | -23% | x | 0% | x | x
COCCN1CCn2c(nc3cc(NC(=O)c4ccc(OC)cc4)ccc32)C1 | 5% | u | 25µM* | -1% | i | -1%
COc1ccc(-n2c(=O)c(C)nc3cnc(Nc4cccc(OC)c4)nc32)cc1 | 2% | -3% | -29% | -1% | i | 2%
CCCCCCc1ccc(-c2ncc(N)cn2)cc1 | 4% | -23% | 25µM* | 2% | i | -6%
O=C(O)c1cc(O)c2c(c1)C(=O)c1cccc(O)c1C2=O | -1% | 13µM*! | 421% | -5% | i | -8%
Nc1cccc(-c2nc3ccccc3[nH]2)c1 | -1% | 14% | -2% | 2% | i | -2%
CC#C[C@]1(O)CC[C@H]2[C@@H]3CCC4=CC(=O)CCC4=C3[C@H](c3ccc(N(C)C)cc3)C[C@@]21C | -2% | 10µM* | 32µM* | -2% | i | -4%
OC[C@@H]1O[C@H](O)[C@@H](Cl)[C@H](O)[C@@H]1O | -3% | 6% | 0% | 1% | i | -5%
COc1ccc2c(c1)N(CC[C@H]1CCCCN1C)c1ccccc1S2 | 1%[15.4 µM] | 7%[11.4 µM] | 2.5µM* | 0%[15.4 µM] | i | -9%[11.4 µM]
O=C(O)c1ccc(NS(=O)(=O)/C=C/c2ccccc2)cc1O | 0% | -10% | -4% | -3% | i | -10%
N#CC1=C(N)N(c2ccccc2)C2=C(C(=O)CCC2)C1c1cccs1 (stereo not drawn) | 10% | u | 20µM* | 2% | i | -6%
COc1ccccc1CNC(=O)CCCN1C(=O)COc2ccc(C)cc21 | 1% | 2% | 8% | 1% | i | -4%
CC1=C(/C=C/C(C)=C/C=C/C(C)=C/CO)C(C)(C)CCC1 | -2% | u | 32µM* | 0% | i | -5%
Cc1ccc(NCN2C(=O)C3C4C=CC(C4)C3C2=O)cc1 (stereo not drawn) | 0% | 4%[11.4 µM] | 13%[11.4 µM] | 1% | i | -5%[11.4 µM]
COc1ccc(NC(=O)C2CCCNC2)cc1OCC(C)C (stereo not drawn) | 0% | u | 25µM* | 1% | i | 1%
COc1cc2ccc(=O)oc2c(O)c1O | -3% | 13µM*! | u | -1% | i | -8%
Cc1ccc(CNC(=O)CN(C)S(=O)(=O)c2cccc3nsnc23)cc1 | -1% | 4% | -8% | 0% | i | 0%
